Screening results as filed in PubChem.
The list is not random: actives were taken first. Their share in the collection is about 9%.
IMPase inh = membrane-permeable compound that blocks inositol monophosphatase | P97697 | CHO-M1 cells, IP1 accumulation, HTRF TR-FRET ratio | inhibition (IP1 accumulation), % at 46.1 µM | 120,000 tested, under 10 active | AID 901; active means well fitted curve in the direction sought with a large enough effect in the signal ratio, not every such curve was filed as active; inconclusive means small, poorly fitted or top-dose-only effect, or a change in a side signal; inactive means no such curve, though single readings can be large or run the other way; the % refers to the signal ratio;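 further: cells stimulated with carbachol in lithium chloride buffer; higher means more IMPase inhibition seen as more IP1 and lower FRET ratio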
Target sequence (P97697 whole entry, looked up): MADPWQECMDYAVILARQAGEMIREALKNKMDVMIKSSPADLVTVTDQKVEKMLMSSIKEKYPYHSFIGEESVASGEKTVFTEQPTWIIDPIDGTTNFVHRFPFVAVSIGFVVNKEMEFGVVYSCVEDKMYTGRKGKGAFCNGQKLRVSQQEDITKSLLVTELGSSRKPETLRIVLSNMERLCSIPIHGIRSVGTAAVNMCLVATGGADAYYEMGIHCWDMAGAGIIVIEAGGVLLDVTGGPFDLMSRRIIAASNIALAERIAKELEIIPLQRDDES
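In this qHTS, compounds (final up to 46 uM) act on CHO-M1 cells that are then activated through the M1 receptor with carbachol, in pH 7.4 buffer containing 50 mM LiCl, for 30 min. IP1 accumulation is quantified by the IP-One immunoassay.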
HPGD inh = inhibitors of human 15-hydroxyprostaglandin dehydrogenase (HPGD); P15428; purified HPGD, NADH fluorescence kinetic, PGE2 substrate; Potency, µM, hits mostly inhibitors; 150,000 tested, 4.3% active; AID 894
Target sequence (P15428 whole entry, looked up): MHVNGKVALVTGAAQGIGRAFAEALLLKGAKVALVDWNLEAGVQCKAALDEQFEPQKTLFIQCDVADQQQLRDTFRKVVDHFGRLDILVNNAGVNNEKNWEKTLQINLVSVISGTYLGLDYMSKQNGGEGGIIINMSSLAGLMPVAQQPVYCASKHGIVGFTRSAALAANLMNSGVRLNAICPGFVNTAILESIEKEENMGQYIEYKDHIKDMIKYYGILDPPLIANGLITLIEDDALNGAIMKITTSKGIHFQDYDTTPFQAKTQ
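20 nM HPGD preincubated 15 min at room temperature with compound in 50 mM Tris-HCl pH 8, 0.01% Tween 20. Started with 1 mM NAD+ and 30 uM prostaglandin E2; NADH fluorescence (360/450 nm) read 5 times over 30-s intervals, last minus first.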
ALDH1A1 inh = blocks purified human ALDH1A1 activity. P00352. Purified ALDH1A1, NADH fluorescence, propionaldehyde substrate. Potency, µM (doses to about 75.3 µM), usual class: inhibitors. 220,000 tested, 7.3% active
Of the large screens only hits and unclear results are named; the others gave an inactive call. Unless noted, the call rests on the fitted dose curve; in most records, active means well fitted inhibition curve with a large enough effect (not every such curve was filed as active); inconclusive means small, poorly fitted or top-dose-only effect, or another doubt; inactive means no such curve, though single readings can be large or run the other way.

Cc1cccc2cc(CN(Cc3ccco3)C(c3nnnn3CCc3ccccc3)C(C)C)c(=O)[nH]c12 (stereo not drawn)	HPGD inh inconclusive, ALDH1A1 inh 32µM
Cc1nnc(SCc2nc3sc(C(=O)O)c(C)c3c(=O)[nH]2)s1	ALDH1A1 inh 20µM (no result: IMPase inh, HPGD inh)
CCOc1ccc(/C=C2/SC(=O)NC2=S)cc1	HPGD inh 13µM, ALDH1A1 inh inconclusive (no result: IMPase inh)
CCn1c2ccccc2c2cc(NC(=O)CNCC3CCCO3)ccc21 (stereo not drawn)	ALDH1A1 inh 32µM (no result: IMPase inh, HPGD inh)
Cc1cc(C)nc(NS(=O)(=O)c2ccc(N=Cc3c(C)[nH]n(-c4ccccc4)c3=O)cc2)n1	none
Cn1c(SCC(=O)N/N=C/C=C\c2ccco2)nc2ccccc21	HPGD inh 20µM, ALDH1A1 inh 6µM
O=c1oc2ccccc2c(NCCO)c1[N+](=O)[O-]	none (no result: IMPase inh, HPGD inh)
Cc1c(C)n(Cc2ccccc2)c2ccc(C(=O)OCCN(C)C)cc12	none (no result: IMPase inh, HPGD inh)
CCCCCCOC(=O)Nc1ccc(S(=O)(=O)Nc2cccc([N+](=O)[O-])c2)cc1	none (no result: IMPase inh)
O=C(O)c1ccc(NC(=S)NC(=O)c2cccc(COc3ccccc3)c2)cc1	ALDH1A1 inh 3.5µM (no result: IMPase inh, HPGD inh)
COc1ccc(S(=O)(=O)Nc2ccc(Oc3ncccn3)c(Cl)c2)cc1	HPGD inh 14µM
COC1(OC)C(/C=C/c2ccc(Cl)cc2)C(C#N)(C#N)C1(OC)OC (stereo not drawn)	ALDH1A1 inh inconclusive
CCN1C(=O)/C(=C/c2cnn(CC)c2C)SC1=S	ALDH1A1 inh 2µM (no result: IMPase inh)
CC(=O)Nc1ccc(NC(=O)COc2ccc([N+](=O)[O-])cc2)cc1	ALDH1A1 inh 11µM (no result: IMPase inh, HPGD inh)
O=C(c1ccco1)n1nc(-c2ccco2)nc1SCc1ccccc1	HPGD inh inconclusive
COc1ccc(CCC(C)Nc2cccc(F)c2)cc1 (stereo not drawn)	ALDH1A1 inh 10µM
Cc1ccc2nc(N/C(N)=N/S(=O)(=O)c3ccc([N+](=O)[O-])cc3)nc(C)c2c1	none (no result: IMPase inh)
COc1cccc(C(=O)NN2C(=O)C3C4C=CC(O4)C3C2=O)c1 (stereo not drawn)	ALDH1A1 inh 14µM
CCOC(=O)C1(C)/C(=N/Nc2ccccc2Cl)C(=O)C(=O)N1c1ccccc1 (stereo not drawn)	HPGD inh 40µM, ALDH1A1 inh 0.22µM
CC(C)CC(c1nnnn1Cc1ccccc1)N1CCN(C(=O)c2ccco2)CC1 (stereo not drawn)	ALDH1A1 inh 25µM
CC(CNS(=O)(=O)c1cc(Cl)ccc1Cl)CN(C)C (stereo not drawn)	none
COCCOC(=O)C1=C(C)NC(=O)NC1/C=C/c1ccccc1 (stereo not drawn)	none (no result: IMPase inh)
Cc1ccc(NC(=O)C2CCN(S(C)(=O)=O)CC2)cc1C	none
O=C(N/N=C/C=C/c1ccccc1[N+](=O)[O-])c1cc(-c2cccnc2)nc2ccccc12	ALDH1A1 inh 14.1µM
O=C(NCc1cccc(Cl)c1)c1ccco1	none
Cc1c(C2C(C#N)=C(N)N(c3cccc([N+](=O)[O-])c3)C3=C2C(=O)CCC3)cnn1C (stereo not drawn)	none (no result: IMPase inh, HPGD inh)
O=C(N/N=C/c1cccc(C(F)(F)F)c1)C1CCN(c2ncc(C(F)(F)F)cc2Cl)CC1	none
CC1=C(C(=O)N2CCOCC2)C(c2ccccc2F)C2=C(CCCC2=O)N1 (stereo not drawn)	HPGD inh inconclusive, ALDH1A1 inh inconclusive
O=C(c1ccc(C#CC2(O)CCCCC2)cc1)N1CCOCC1	IMPase inh inconclusive, HPGD inh 14µM
CCS(=O)(=O)Nc1ccc(C2=NN(C(=S)Nc3ccccc3)C(c3ccco3)C2)cc1 (stereo not drawn)	HPGD inh inconclusive, ALDH1A1 inh inconclusive
COc1cc(OC)cc(C(=O)NC(=S)Nc2ccc(N3CCCC3)cc2)c1	ALDH1A1 inh 11µM (no result: IMPase inh)
Cc1ccc(-n2c(SCC3CCCCO3)nnc2-c2ccco2)cc1 (stereo not drawn)	HPGD inh 16µM, ALDH1A1 inh inconclusive
COc1ccc(NC(=O)c2ccc(Cl)c(NC(=O)c3ccncc3)c2)cc1	none (no result: IMPase inh, HPGD inh)
O=C(NCc1ccco1)c1ccc2c(=O)n(Cc3ccco3)c(SCC(=O)N3CCCC3)nc2c1	ALDH1A1 inh inconclusive
CCOc1ccccc1Nc1ccc(N)cc1S(=O)(=O)O	none (no result: IMPase inh)
CC(C)(C)OC(=O)N1CCOCCOCCN(C(=O)OC(C)(C)C)CCOCCOCC1	none
CCC(CC)NC(=O)CON=C1c2ccccc2-c2ccccc21	HPGD inh 7.9µM
CCc1ccccc1-n1nnnc1-c1cnccc1C(F)(F)F	ALDH1A1 inh 18µM (no result: IMPase inh, HPGD inh)
N=C(CC(O)COc1ccccc1-c1ccccc1)N1CCCCC1 (stereo not drawn)	none (no result: IMPase inh, HPGD inh)
CC(C)(C)NC(=O)NC(=O)COC(=O)c1ccc2c(c1)S(=O)(=O)N=C1CCCCCN12	ALDH1A1 inh inconclusive
CC(C)(C)C(=O)NCC12C=CC(O1)C1C(=O)N(c3ccccc3)C(=O)C12 (stereo not drawn)	HPGD inh 20µM, ALDH1A1 inh 1.4µM
COC(=O)Nc1ccc(S(=O)(=O)N2CCCCC2)cc1	none
CCOc1ccc2c(c1)c1nnc(SCC(=O)N3CCC(C)CC3)nc1n2C	HPGD inh 3.5µM, ALDH1A1 inh inconclusive
Cn1c(-c2cccc([N+](=O)[O-])c2)cnc1NCc1cccc([N+](=O)[O-])c1	ALDH1A1 inh 4.7µM (no result: IMPase inh, HPGD inh)
CC1=CC(c2ccc(Cl)cc2)n2nc(NS(=O)(=O)c3ccc(C)cc3)nc2N1 (stereo not drawn)	HPGD inh inconclusive, ALDH1A1 inh inconclusive
O=C(COc1ccccc1/C=C1/NC(=O)NC1=O)Nc1ccccc1	none (no result: IMPase inh)
COCCCNc1ncnc2c1cnn2-c1ccc(C)cc1C	HPGD inh 7.94µM
COc1ccccc1-c1cc(C(=O)N/N=C/C=C/c2ccccc2[N+](=O)[O-])c2ccccc2n1	none
Cc1cc(Oc2nnnn2-c2ccccc2)ccc1Cl	ALDH1A1 inh inconclusive
Cc1occc1C(=O)Nc1sc2c(c1C(N)=O)CCCCC2	ALDH1A1 inh inconclusive
Cc1ccc(OCCn2cnc(Cl)c2Cl)cc1	none (no result: IMPase inh, HPGD inh)
Cc1c(NC2=C(Cl)C(=O)N(c3ccccc3)C2=O)c(=O)n(-c2ccccc2)n1C	ALDH1A1 inh inconclusive
COc1ccccc1NC(=O)CNC(=O)c1ccccc1	none
COc1ccc(-n2c(Cn3nnc4ccccc43)n[nH]c2=S)cc1	none (no result: IMPase inh)
CN(C)/C=N/c1c(C#N)nnn1Cc1ccccc1	HPGD inh 20µM, ALDH1A1 inh inconclusive
O=C(CCS(=O)(=O)c1ccc(Br)cc1)NC1CCCC1	none
N#CCSc1nc2cc(C(=O)N3CCCC3)ccc2c(=O)n1Cc1ccccc1	ALDH1A1 inh 2.82µM
COc1ccc(C(=O)CSc2nnc(-c3ccco3)n2C)cc1	ALDH1A1 inh inconclusive
CS(=O)(=O)Nc1ccc(C2=NN(C(=O)c3ccco3)C(c3cccc(F)c3)C2)cc1 (stereo not drawn)	ALDH1A1 inh 14µM (no result: IMPase inh, HPGD inh)
CCN(CC)C(=O)Cn1c(=O)n(Cc2ccc(C(=O)NCCCOC)cc2)c(=O)c2ccccc21	none (no result: HPGD inh, ALDH1A1 inh)
COc1ccc(Br)cc1CNc1ccc(O)cc1	ALDH1A1 inh 10µM
Cc1ccc([S+](=O)([O-])N(c2ccccc2)[S+](=O)([O-])C(F)(F)F)cc1	none (no result: IMPase inh)
CCn1c(=N)c(C(=O)NCC2CCCO2)cc2c(=O)n3cc(C)ccc3nc21 (stereo not drawn)	none (no result: HPGD inh, ALDH1A1 inh)
CC1CCCCC1NC(=O)c1ccc(S(=O)(=O)NCC2CCCO2)cc1 (stereo not drawn)	none (no result: IMPase inh, HPGD inh)
CCOc1ccc(Cc2nccc3cc(OCC)c(OCC)cc23)cc1OCC	none
COc1ccc(/C=C(\C#N)c2nc3ccccc3c(=O)[nH]2)cc1OC	none (no result: HPGD inh, ALDH1A1 inh)
CN(C)c1nnnn1-c1ccccc1Oc1ncc(C(F)(F)F)cc1Cl	none (no result: IMPase inh, HPGD inh)
COc1ccccc1-c1c(C(F)(F)F)oc2cc(OCC(=O)Nc3cc(C)ccc3C)ccc2c1=O	none (no result: HPGD inh)
c1nc(N2CCNCC2)c2cc(-c3ccc4c(c3)OCO4)ccc2n1	none (no result: IMPase inh)
Clc1ccccc1C(Nc1cnccn1)Nc1cnccn1	HPGD inh inconclusive (no result: IMPase inh)
CCCCN(CCCC)CCNC(=O)CSCc1ccc(C)cc1	ALDH1A1 inh 28µM (no result: IMPase inh, HPGD inh)
Cn1cc[nH]c1=S	none
